Screening data as filed in PubChem.
Rows were chosen to be rich in hits. Some 6.2% of all compounds tested hit in one or more screens of this group.
HT1080NT lethal – kills 2HG-producing HT-1080-NT fibrosarcoma cells; HT-1080-NT fibrosarcoma viability, CellTiter-Glo ATP luminescence, 48 h; Potency, µM (titrated, usually from 46.1 µM), for inactives: top-dose activity, negative = less viability, most hits filed as cytotoxic; 360,000 tested, 1.6% active; AID 686970;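 also: NT is the 2HG producing partner of a matched IDH1 knockdown line; 0% = DMSO-treated cells and -100% = media-only wells without cells; nearly all actives have a fitted effect of over 55% in size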
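Viability of the 2HG-overproducing fibrosarcoma line after 48 hours of compound exposure at 37 degrees C was determined by luminescence with CellTiter-Glo, and concentration-effect curves were then fitted and categorized.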
HT1080 IDH1KD tx – toxicity to HT-1080 IDH1 knockdown cells (counter line). HT-1080 IDH1 knockdown viability, ATP luminescence, 48 h. Potency, µM (highest dose often 46.1 µM), without a hit: at the highest dose activity, negative = toxicity, hits mostly cytotoxic. 360,000 tested, 2% active. AID 686971;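 also: 0% = DMSO wells and -100% = cell-free medium wells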
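CellTiter-Glo luminescence after 48 h compound exposure at 37 degrees C of IDH1-knockdown HT-1080 cells in 5% FBS RPMI. %Activity scaled between DMSO wells and cell-free media wells, with curves fitted and assigned curve classes.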
KB-V1 MDR tox – kills drug-selected multidrug resistant KB-V1 cells. 400,000 tested, 3.4% active. KB-V1 MDR cells viability, CellTiter-Glo, 72 h. Potency, µM (doses to about 46.1 µM), actives largely listed as cytotoxic; also: % is scaled to controls: 0 for no effect and ±100 for the full control effect; nearly all actives have a fitted effect of over 60% in size
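Potencies derive from concentration-effect curves fitted to normalized luminescence (CellTiter-Glo) of KB-V1 cells treated for 72 h at 37 degrees C in phenol-red-free DMEM containing 10% FBS.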
KB-3-1 tox – KB-3-1 parental cell cytotoxicity. Potency, µM (titrated, usually from 46.1 µM), actives largely listed as cytotoxic. AID 1347075. 400,000 tested, 1.4% active. KB-3-1 viability, CellTiter-Glo ATP luminescence, 72 h; also: % is scaled to controls: 0 for no effect and ±100 for the full control effect; nearly all actives have a fitted effect of over 60% in size
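KB-3-1 cells, DMEM (no phenol red) + 10% FBS; compound by pin transfer, 72 h, 37 °C. Readout: CellTiter-Glo luminescence after 10 min. Data normalized, curve-fitted.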
ATXN viability – reduces viability in counter-screen for ATXN expression inhibitors. 400,000 tested, 0.49% active. S2 cells (HEK-293 line with an ATXN2-luciferase reporter) viability, CellTiter-Fluor protease fluorescence, 24 h. Potency, µM (doses to about 56.7 µM), most hits filed as cytotoxic; also: nearly all actives have a fitted effect of over 40% in size
ATXN2 expr inh – reduces ATXN2 reporter expression in HEK-293 cells. HEK-293 ATXN2-luciferase reporter, luminescence, 24 h. Potency, µM (doses to about 57 µM), inactives show top-dose activity change, negative = inhibition, most hits filed as inhibitors. 360,000 tested, 0.72% active. AID 1745845; also: % is scaled to controls: 0 for no effect and ±100 for the full control effect; nearly all actives have a fitted effect of over 55% in size
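qHTS (up to 57 uM final) was run with 24 h compound exposure of reporter cells at 37 °C. Each well was multiplexed: SteadyGlo luminescence measured ATXN2-luciferase expression after a fluorogenic Gly-Phe-AFC viability readout (25 uM final).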
* hit, by the source's call; i = inactive; ? = inconclusive; . = no result shown; ! = not confirmed by another sample; [ ] = another dose, or the depositor's remark. Calls follow the shape of the dose curve; as a rule, active = well fitted curve in the direction sought with a large enough effect; inconclusive = small, poorly fitted or top-dose-only effect, or another doubt; inactive = no such curve, though single readings can be large; an effect the other way counts as inactive or inconclusive. Potency is read from the fitted curve at half-maximal effect.

SMILES | HT1080NT lethal | HT1080 IDH1KD tx | KB-V1 MDR tox | KB-3-1 tox | ATXN viability | ATXN2 expr inh
COc1cc(-c2ccc(=O)[nH]n2)ccc1OC(F)F | 25% | -9% | 0.052µM* | 0.46µM* | i | 9%
S=C(Nc1ccc2nsnc2c1)NC1CCCCC1 | 23% | 17% | 16µM* | i | i | 48%
O=C1CN(CCN2CC(=O)NC(=O)C2)CC(=O)N1 | . | . | i | i | . | .
COc1cccc(CNC(=O)C23CN(Cc4ccccc4)CC2C(c2ccc([N+](=O)[O-])cc2)=NO3)c1 (centres undefined) | -3% | -3% | 13µM* | i | i | 8%
Cc1ccc(C(C)C)c(OCC(=O)Nc2cccc(-c3nc4ncccc4o3)c2)c1 | . | . | ? | i | 20µM* | ?
COc1cc(/C=C/c2nnc3c4ccccc4ncn23)cc(OC)c1OC | ? | ? | i | i | i | 9%
CCCC[C@@H](CN[C@H](C)CNC)NCC1CCC(C(C)(C)C)CC1 (some centres undefined) | ? | 18µM* | ? | ? | 32µM* | 35µM*
CCC(CC)C(=O)Nc1ccc2nc(SCC(=O)N3c4ccccc4CC3C)sc2c1 (centres undefined) | . | . | i | ? | ? | 49%
COc1ccccc1CCC(=O)Nc1nccs1 | 18% | 15% | i | i | i | -6%
COc1cc(C2Nc3ccccc3C(=O)N2Cc2ccco2)cc(OC)c1OC (centres undefined) | . | . | i | i | . | .
Cc1ccc2c(c1)S/C(=C/c1ccc[n+](C)c1)N2CCO | ? | ? | ? | ? | ? | -15%[11.3 µM]
CCSc1ncc(Cl)c(C(=O)N2CCN(c3ccccc3OC)CC2)n1 | . | . | 3.7µM* | 6.5µM* | ? | -13%
CCCCC[C@H]1CN(Cc2ccccc2)C(=O)[C@@H]1CC(=O)NCc1ccc(OC)cc1 | 3% | 8% | 18µM*! | ? | i | -15%
O=C(COc1c(Br)cc(Br)c2cccnc12)N1CCCCC1 | -15% | -16% | i | i | i | 1%
COc1ccccc1C(=O)Nc1ccc(OCc2cc(=O)n3ccsc3n2)cc1 | . | . | i | i | i | -2%
COC(=O)c1ccc(NC(=O)Nc2ccc(F)c(Cl)c2)cc1 | ? | ? | 18µM* | i | ? | ?
Oc1ccc(-c2n[nH]c(C(F)(F)F)c2-c2ccccc2)c(O)c1 | -20% | 10µM* | ? | ? | i | -16%
CCC1CN(Cc2cccn2-c2ccccn2)Cc2cc(OC)ccc2O1 (centres undefined) | . | . | . | . | i | .
COc1cccc2c1C1COC3C4CC(C(=O)O)C(C(C2)N13)N4C (centres undefined) | 5.8µM* | 7.3µM* | 16µM* | ? | ? | 11µM*
COc1cc(C(C[N+](=O)[O-])c2c(N)n(C)c(=O)n(C)c2=O)ccc1O (centres undefined) | ? | 21µM* | ? | ? | ? | ?
N#Cc1ccc(Oc2ccc(-c3nc4ccccc4nc3-c3ccccc3)cc2)cc1C#N | -9% | -11% | 21µM* | i | i | -5%
CN(CCO)C(=O)c1cn(C2CCN(Cc3ccc(C(F)(F)F)cc3)CC2)nn1 | . | . | . | . | i | .
O=C(O)c1cc(Nc2cc(Cl)c3nonc3c2[N+](=O)[O-])ccc1O | 3% | -3% | i | i | 11µM* | .
Cc1nn(C)c(C)c1CNC(=O)/C=C/c1ccccc1F | -1% | 3% | 18µM* | i | ? | 9%
O=C(c1ccc(CS(=O)(=O)c2cccc(C(F)(F)F)c2)o1)N1CCN(c2ccccn2)CC1 | 1% | -4% | 18µM* | i | i | -2%
Cc1ccc(OCCn2cc(/C=C(\C#N)C(=O)NCC3CCCO3)c3ccccc32)cc1C (centres undefined) | -6% | 9% | ? | i | i | -3%
Cc1ccc(NS(=O)(=O)c2cc3c(cc2C)OCC(=O)N3)cc1C | . | . | ? | i | . | .
